DRD3 antagonist = D3 dopamine receptor (human) antagonism. max response, negative = inhibition, %. P35462. D3R cells, DiscoveRx beta-arrestin luminescence, antagonist mode; stronger effect = lower value. actives 2.5% (n = 360,000); in the data active = max response below about -50%; inconclusive = no clear call, values can overlap the other calls
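Cells expressing the human receptor were seeded at 1500 cells/well, incubated overnight at 37 degrees C in 5% CO2, then exposed to library compounds with dopamine controls for 90 minutes at 37 degrees C before luminescent detection.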
D1 potentiator = enhances dopamine response at the human D1 receptor; potentiation, % at 10 µM; HEK293 TREx D1 cells, calcium flux, dopamine EC20 potentiation; actives 0.036% (n = 360,000); AID 504651; P21728; in the data active = potentiation above about 30%
Target sequence (P21728 whole entry, looked up): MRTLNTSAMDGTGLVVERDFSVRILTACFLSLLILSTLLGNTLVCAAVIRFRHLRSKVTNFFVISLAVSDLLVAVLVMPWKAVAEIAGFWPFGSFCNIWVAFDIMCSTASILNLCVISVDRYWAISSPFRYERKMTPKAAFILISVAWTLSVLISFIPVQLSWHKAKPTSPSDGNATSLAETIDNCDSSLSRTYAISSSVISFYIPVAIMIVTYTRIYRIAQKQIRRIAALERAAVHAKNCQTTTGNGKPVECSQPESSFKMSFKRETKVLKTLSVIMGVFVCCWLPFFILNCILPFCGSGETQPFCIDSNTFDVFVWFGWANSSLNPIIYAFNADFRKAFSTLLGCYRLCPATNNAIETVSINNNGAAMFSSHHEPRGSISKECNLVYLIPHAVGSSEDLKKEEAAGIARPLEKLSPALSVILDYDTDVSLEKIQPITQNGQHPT
D3 ag = agonists of human D3 dopamine receptor. D3R DiscoveRx beta-arrestin cells, luminescence, 90 min. max activation, %. actives 0.58% (n = 410,000); in the data active = max activation above about 30%
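Agonist-mode cell screen: cells plated at 1500/well and incubated overnight at 37 °C, then exposed to library compounds for 90 min at 37 °C. Detection reagent was added for 30–60 min at room temperature, and luminescence was read.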
D1 antagonist = blocks dopamine activation of the human D1 receptor; P21728; HEK293 TREx D1 cells, calcium flux, dopamine EC80; stronger effect = lower value; activity change, negative = inhibition, % at 10 µM; actives 3.2% (n = 360,000); AID 504652; in the data active = activity change below about -30%
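Tetracycline-induced HEK293 T-REx cells with force-coupled D1 receptor were loaded with a no-wash calcium dye. Compound was added after a 10 s baseline and read kinetically for 180 s; EC80 dopamine was then added and calcium flux followed another 180 s.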
D1 agonist = human D1 receptor agonism. actives 1% (n = 360,000). HEK293 T-REx D1 cells, calcium flux, agonist mode. activation, % at 2 µM. P21728. AID 504660; in the data active = activation above about 30%
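Agonism was scored from calcium flux recorded over 180 s (1 read/s) after pintool compound addition, following a 10-cycle baseline. Cells were inducible force-coupled HEK293 TREx D1, plated overnight at 30 C and loaded with no-wash calcium dye.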
Hits are given with their value; – = inactive; ? = inconclusive; · = no result given; ! = not active in a repeat. Shown are actives, neighbours in structure and some others; about 6.1% of the full set was active somewhere.

SMILES	DRD3 antagonist	D1 potentiator	D3 ag	D1 antagonist	D1 agonist
Cn1c(CN2CCN(C(=O)c3ccccc3)CC2)nc2cc([N+](=O)[O-])ccc21	–	–	–	–	–
CC1CCCC(NC(=O)c2ccc(CNc3c(N4CCCC4)c(=O)c3=O)cc2)C1C (stereo unspecified)	–	–	–	-32.1	–
CCOC(=O)c1nn(-c2ccc(F)cc2)c(=O)c2c(N)scc12	–	–	–	-51	59
CCOC(=O)c1cc(-c2ccc(F)cc2)n(CCC(=O)Nc2nc3cc(C)c(C)cc3s2)c1C	·	–	–	–	–
COc1ccccc1CNc1nc2ccccc2n1CCN1CCCCC1	?	–	–	-35	–
Cc1ccc(NC(=O)Cn2c(=O)oc3cc(S(=O)(=O)NCc4ccccc4)ccc32)cc1	·	–	–	–	–
Cc1ccc(-c2nnn3c2nc(NCc2ccc4c(c2)OCO4)c2ccccc23)cc1	·	–	–	–	–
CCc1ccc(NC(=O)Cn2cnc3nc4c(cc3c2=O)CCCC4)cc1	·	–	–	-32	–
O=C1NC(=S)SC1=Cc1ccccc1Cl	–	·	37.7	·	·
C#CC[N+]1(CC#Cc2ccc(C#CC[N+]3(CC#C)CCOCC3)cc2)CCOCC1	–	–	–	-81	–
Cc1ccccc1C(=O)Nc1ccc(C(=O)NNC(=O)CCCOc2ccc(Cl)cc2Cl)cc1	–	–	–	-39	–
COc1ccc(OC)c(NC(=O)Cn2c(=O)n(-c3ccc(Cl)cc3)c(=O)c3c(C)c(C)sc32)c1	·	–	–	–	–
Cc1c(Cl)cccc1NC(=O)c1ccc2c(c1)CCN2S(=O)(=O)c1ccccc1	·	–	–	–	–
CCCN1CCCc2cc(CN(CCCN3CCOCC3)C(=O)Nc3ccc(CC)cc3)ccc21	·	–	–	–	–
O=C(CSc1nc2ccccc2[nH]1)NC(=O)NCc1ccco1	–	–	–	-40	–
O=S(=O)(c1ccc2c(c1)OCCO2)C1CCN(S(=O)(=O)c2c(F)cccc2F)CC1	·	–	·	–	–
O=C(Nc1nc(Nc2cc(F)cc(F)c2)nc(NC2CCCC2)n1)OCc1ccccc1	·	–	·	–	–
Cc1ccc(NC(=O)c2c(C)nc3sc(C(=O)NC4CCCC4)c(N)c3c2-c2ccco2)c(C)c1	–	–	–	–	–
O=C(CCNC(=O)c1ccco1)Nc1ccc(OC(F)F)c(Cl)c1	–	–	–	-31	–
CCOC(=O)c1cc2c(ccn2C)n1CC(=O)N1CCN(c2cccc(C(F)(F)F)c2)CC1	?	–	–	-38	–
CCOC(=O)N1CCN(CCC(=O)Nc2cccc(F)c2)CC1	·	–	–	–	–
CCOC(=O)c1[nH]c(C)c(C(=O)NCc2ccco2)c1C	–	–	–	–	–
CCN1CCN(c2oc(-c3ccc(COc4ccc(C)cc4)o3)nc2C#N)CC1	·	–	–	–	–
CCSc1nc2c(c(-c3ccc(C)o3)c1C#N)CCCC2	–	–	–	–	–
Cc1cc(=O)oc2cc(OCC(=O)NC(Cc3c[nH]c4ccc(O)cc34)C(=O)O)c(Cl)cc12 (stereo unspecified)	–	–	31	–	–
SMILES	DRD3 antagonist	D1 potentiator	D3 ag	D1 antagonist	D1 agonist
Cc1cccc(CS(=O)(=O)c2ncc(Cl)c(C(=O)NCc3ccccc3)n2)c1	-82	–	–	-32	–
O=C1C2C3C=CC(CC3)C2C(=O)N1c1cccc(Br)c1 (stereo unspecified)	–	–	–	-37	–
Cc1ccc(OCC(O)Cn2c(N)nc3c2c(=O)n(C)c(=O)n3C)cc1 (stereo unspecified)	–	–	52.8	–	–
COc1cccc(/C=N/Nc2ncnc3scc(-c4ccccc4)c23)c1O	–	–	37.6	–	–
Cc1oc2ccc(O)c(CN3CCCC3)c2c1C(=O)Nc1cccc(Cl)c1C	·	–	–	–	–
Cc1ccc(-c2c(C#N)c(N)nc3c2CCCC3)o1	–	–	–	–	39
O=C(Nc1ccc2c(c1)N(C1CCCC1)C(=O)c1ccccc1S2)c1ccccc1	·	–	–	–	–
O=C(CCCN1C(=O)NC2(CCCC2)C1=O)Nc1cccc(S(=O)(=O)N2CCOCC2)c1	–	–	–	–	–
COc1ccc(-c2cc(=O)c3c(OC)c(OC)c(OC)c(OC)c3o2)cc1OC	–	–	40.3	–	–
CC(=O)c1ccc(OCc2cc(C(=O)N3CCC[C@H]3CO)no2)cc1	–	–	–	–	–
CSCCC(c1nnnn1C1CCCCC1)N1CCN(C/C=C/c2ccccc2)CC1 (stereo unspecified)	-89.4	·	–	·	·
COc1cc(/C=C2\CC/C(=C\c3cc(OC)c(OC)c(OC)c3)C2=O)cc(OC)c1OC	–	–	–	–	–
NC(=O)CSc1ncc2c(n1)-c1ccccc1N(Cc1ccc(Cl)cc1)S2(=O)=O	·	–	–	–	–
O=C(CCSc1ccccc1)Nc1ccc(OCc2ccccc2)cc1	–	–	–	-30	–
COCCCNCCCOc1ccc(Cl)cc1C(C)(C)C	?	–	–	–	–
Cc1cccc(-c2nc(C#N)c(NCc3ccco3)o2)c1	–	–	–	-31.0	–
COc1ccc(S(=O)(=O)Nc2ccc(N3CCOCC3)cc2)cc1	–	–	–	–	–
COc1ccc2cc(C3c4cc(OC)c(OC)cc4CCN3C(=O)c3ccco3)c(=O)[nH]c2c1 (stereo unspecified)	–	–	–	–	–
Cn1c(=O)oc2cc(S(=O)(=O)NCc3ccccc3)ccc21	–	–	–	–	–
COc1ccc(-c2cn3c(n2)sc2cc(C(=O)Nc4cc(Cl)ccc4C)ccc23)cc1	·	–	–	–	–
O=C(Nc1ccc2c(c1)CCCN2C(=O)c1cccs1)c1cccc(F)c1	–	–	–	-36.4	–
Cc1nc(Oc2ccccc2C)c2oc3ccccc3c2n1	·	–	–	–	–
O=C(NCc1nc2ccccc2[nH]1)C1=C[C@H](C2CCCCC2)C[C@H](OCc2ccc(CO)cc2)O1	–	–	41	–	–
O=C(c1ccco1)N1N=C(C2CCCCC2)CC1(O)C(F)(F)F (stereo unspecified)	–	–	–	-38	–
O=C(Nc1ccc(CN2CCCCC2)cc1)c1cccc(F)c1	–	–	–	–	–
SMILES	DRD3 antagonist	D1 potentiator	D3 ag	D1 antagonist	D1 agonist
Cc1ccc2nc(SCc3nc(-c4ccc(Cl)cc4)no3)[nH]c2c1	·	–	–	–	–
O=C1N/C(=N\N=C\c2cccs2)SC1Cc1ccc(Cl)c(Cl)c1 (stereo unspecified)	–	–	–	-43	–
COc1ccc(CNC(=O)CN(CCC(C)C)S(=O)(=O)c2ccc3c(c2)OCCO3)cc1	–	–	–	-32	–
C[C@@H]1CCN(C(=O)[C@H](CCCN=C(N)N)NS(=O)(=O)c2cccc3c2NC[C@H](C)C3)[C@@H](C(=O)O)C1	·	·	95	·	·
COc1ccc(C(CCNCc2ccc(N(C)C)cc2)c2ccccc2)cc1 (stereo unspecified)	–	–	–	–	–
O=C(CSc1nnc(N2CCCC2)n1-c1ccccc1Cl)N1CCN(c2ccccn2)CC1	–	–	–	-52	–
COc1ccccc1/C=C/CN1CCCC(CO)(Cc2cccc(Cl)c2)C1 (stereo unspecified)	-59.0	–	–	–	–
O=c1ccc2cc([N+](=O)[O-])c(CCO)cc2o1	-52	–	–	–	–
CC1CC(C)CN(CCOCCSc2ccccc2)C1 (stereo unspecified)	-73	–	–	-38	–
